Measurements from PubChem BioAssay (NCI).
Compounds without any hit were thinned out: in the full panel of roughly 83,000, 20% have a hit.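 Compound tested at a single concentration for 48 hours in 96-well plates; a percent growth value below 10 was scored as active.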 Active and inactive are the calls of the source.

Tested on: HL-60(TB) leukemia
Test: NCI-60 one-dose screen, 48 h (100 = growth as untreated, 0 = no growth, -100 = all killed)
Details: 10 µM unless noted

Row | Compound | growth
1 | NNC(=O)/C(=C\c1ccc([N+](=O)[O-])cc1)CC(=O)c1ccc(Cl)c(Cl)c1 | 98.9% (inactive)
2 | CCCC(=O)NC(c1ccc2c(c1)OCO2)c1ccc2cccnc2c1O (stereo not given) | -47.7% (active)
3 | CN(C)CCN1CCN(c2ncccc2C2Nc3ccccc3-n3cccc32)CC1 (stereo not given) | 98.7% (inactive)
4 | COc1ccc2oc3c(C)c4c(c(C)c3c2c1)C(=O)N(Cc1ccccc1)C4=O | 96.2% (inactive)
5 | OCc1ncc(-c2ccccc2)s1 | 91.1% (inactive)
6 | O=Cc1ccc([N+](=O)[O-])s1 | 81.9% (inactive)
7 | C=C1C(=O)O[C@H]2[C@H]1CC/C(COC(=O)CCC(=O)NCCOCCOCC(=O)Nc1ccc(OC)c(C(N)=O)c1O)=C\CC[C@@]1(C)O[C@@H]21 | 65.3% (inactive)
8 | N#Cc1c(-c2ccc(Cl)cc2)cc(-c2cc3ccccc3o2)nc1SCC(=O)c1ccc(Cl)cc1 | 123% (inactive)
9 | Cc1ccc(-n2c(=S)[nH]c3sc4c(c3c2=O)CCC(=O)C4)cc1 | 4.93% (active)
10 | O=C1NCC(Nc2ccc(Br)cc2Cl)C(=O)N1 (stereo not given) | 108% (inactive)
